The list is not random: actives were taken first. Their share in the collection is about 3.5%.
GDH-TPI counter-1 – inhibits GDH-TPI coupling enzymes, artifact for Mtb FBA screen; GDH-TPI coupled enzyme counterscreen, NADH absorbance; inhibition, % at 4.8 µM; hit rate 1.2% among 360,000; in the data active means inhibition above about 30%;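 further: 0% = DMSO wells and 100% = wells lacking the enzyme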
FadD28 binding – M. tuberculosis FadD28 bisubstrate binding inhibition; FadD28 bisubstrate probe binding, fluorescence polarization; hit rate 0.22% among 360,000; inhibition, % at 12.5 µM; in the data active means inhibition above about 8.5%, passing the limit was not always enough
Rv3671c protease – inhibits the M. tuberculosis serine protease Rv3671c. P9WHR9. inhibition, % at 5.96 µM. hit rate 0.048% among 320,000; in the data active means inhibition above about 38%;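 further: extracellular domain of Rv3671c used as enzyme; 0% = enzyme with DMSO and 100% = no enzyme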
Mtb FBA inh – inhibitors of M. tuberculosis fructose-bisphosphate aldolase; purified M. tuberculosis FBA, fluorescence read-out; P9WQA3; hit rate 2.3% among 360,000; inhibition, % at 1 µM; AID 588726;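 further: 0% = vehicle and 100% = reference inhibitor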
Target sequence (P9WQA3 whole entry, looked up): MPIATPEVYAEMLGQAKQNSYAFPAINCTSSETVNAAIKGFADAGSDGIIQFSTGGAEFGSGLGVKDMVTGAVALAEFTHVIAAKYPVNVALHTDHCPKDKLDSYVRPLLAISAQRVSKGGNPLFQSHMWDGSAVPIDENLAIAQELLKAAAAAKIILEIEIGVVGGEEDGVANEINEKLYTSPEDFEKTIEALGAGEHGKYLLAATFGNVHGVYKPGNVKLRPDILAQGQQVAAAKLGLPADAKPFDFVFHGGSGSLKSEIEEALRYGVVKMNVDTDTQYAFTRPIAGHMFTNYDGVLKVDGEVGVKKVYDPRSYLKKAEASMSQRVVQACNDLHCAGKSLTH
Mtb hypoxia inh – reduces hypoxia-regulated biosensor signal in M. tuberculosis; M. tuberculosis hypoxia-regulated fluorescent reporter, fluorescence; fluorescence inhibition, % (concentration not given with the values); hit rate 0.1% among 300,000; in the data active means fluorescence inhibition mostly above about 23%, no sharp cut-off; inactive means mostly below about 17%
Mtb UGM inh – Mtb UDP-galactopyranose mutase inhibition | purified UGM, fluorescence polarization probe displacement | hit rate 0.06% among 320,000 | inhibition, % at 10 µM | P9WIQ1; in the data active means inhibition above about 10%, passing the limit was not always enough
Target sequence (P9WIQ1 whole entry, looked up): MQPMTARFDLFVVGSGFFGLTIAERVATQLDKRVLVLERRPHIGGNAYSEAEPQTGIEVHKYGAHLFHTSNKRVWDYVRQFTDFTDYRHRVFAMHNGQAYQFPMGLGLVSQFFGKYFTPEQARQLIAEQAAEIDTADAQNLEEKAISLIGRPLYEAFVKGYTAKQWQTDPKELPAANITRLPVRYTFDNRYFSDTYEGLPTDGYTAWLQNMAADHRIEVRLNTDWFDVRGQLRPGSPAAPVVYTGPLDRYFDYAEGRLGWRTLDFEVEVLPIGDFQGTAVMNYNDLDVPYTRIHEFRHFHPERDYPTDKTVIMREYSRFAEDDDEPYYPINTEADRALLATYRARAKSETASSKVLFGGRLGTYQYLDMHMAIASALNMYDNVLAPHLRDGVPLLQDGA
Mtb FBA inh conf – confirmation of M. tuberculosis fructose-bisphosphate aldolase inhibitors. AID 651616. hit rate 78% among 5,600. inhibition, % at 1 µM. shares compounds with Mtb FBA inh. purified M. tuberculosis FBA, fluorescence read-out;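 further: 0% = vehicle wells and 100% = reference inhibitor wells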
GDH-TPI counter-2 – inhibits GDH-TPI coupling enzymes, flagging Mtb FBA hits; inhibition, % at 1 µM; GDH-TPI coupled enzyme counterscreen, fluorescence; hit rate 81% among 5,600; shares compounds with Mtb FBA inh; AID 652141; in the data active means inhibition above about 10%
GDH-TPI dose – GDH-TPI dose response counter-screen for Mtb FBA | AID 652145 | GDH-TPI coupled enzyme assay, fluorescence, artifact counterscreen | hit rate 79% among 170 | IC50, µM | shares compounds with Mtb FBA inh; call rule not given here
An asterisk follows results filed as active; x = not tested or not shown; + = active, no number. Unless noted, no stated cut-off is given here; in the data, active means inhibition above about 27%; inactive means the rest.

SMILES | GDH-TPI counter-1 | FadD28 binding | Rv3671c protease | Mtb FBA inh | Mtb hypoxia inh | Mtb UGM inh | Mtb FBA inh conf | GDH-TPI counter-2 | others
CCN(CC)CCNC(=O)CCc1c(C)nc2c(c(C)nn2-c2ccc(C)cc2)c1C | 11.0 | -1.0 | x | 41.0* | -6.5 | -2.0 | 7.9 | -3.1
Cc1nn(C)c(C(=O)NN=Cc2ccc(Br)cc2)c1Cl | x | x | x | x | 2.2 | x | x | x
Cc1cccn2c(=O)c3cc(C(N)=S)c(=N)n(CCCN4CCOCC4)c3nc12 | -0.9 | -3.2 | -1.2 | 57.1* | -7.5 | 0.8 | 56.4* | 55.1*
Cn1cc(Br)c(C(=O)NN=Cc2cc3ccccc3nc2Cl)n1 | x | x | x | x | -4.0 | x | x | x
O=c1[nH]c2cc3c(cc2cc1C(c1nnnn1CC1CCCO1)N1CCCC1)OCO3 (centres undefined) | 21.4 | 1.3 | -0.9 | 29.4* | 4.8 | 0.7 | + | +
C=CCOc1ccc(/C=C/C(=O)Nc2ccc(C(=O)NC)cc2)cc1 | 23.2 | -2.1 | -18.4 | 45.4* | -6.3 | -2.1 | 44.1* | 36.6*
O=C(Cc1ccc(Cl)cc1)Nc1ccc(-c2nnc(-c3ccco3)o2)cc1 | 18.8 | -4.3 | -20.2 | 59.5* | 4.6 | -3.0 | 37.6* | 31.2*
O=C(c1ccccc1)c1ccc(OCC(O)CN2CCOCC2)cc1 (centres undefined) | -10.6 | -3.0 | 4.1 | 76.3* | x | -0.7 | 15.7 | 9.0 | GDH-TPI dose=>10
CCCNC(=O)c1oc2ccc3c(c2c1C)C(=O)CC(C)(C)O3 | 11.9 | -3.1 | 8.1 | 36.2* | 2.7 | -1.8 | 54.6* | 51.3*
COc1cc(NC(=O)CC(C)=NNC(=O)Cc2ccccc2)c(OC)cc1Cl | x | x | x | x | 5.5 | x | x | x
CC(=NNC(=O)c1cccs1)c1cccc(NC(=O)C2CC2)c1 | x | x | x | x | 4.3 | x | x | x
COc1ccc2cc(C(N)=O)c(=NNC(=O)c3ccco3)oc2c1 | x | x | x | x | 0.9 | x | x | x
CCC(=O)N1CC2(CC(c3cccc(NC(=O)CC(c4ccccc4)c4ccccc4)c3)=NO2)CC1C(N)=O (centres undefined) | x | x | x | x | -1.7 | x | x | x
O=C(CCC(=O)N1CCOCC1)c1ccc(F)cc1 | -8.2 | -3.6 | 4.2 | -3.1 | 11.2 | -2.4 | x | x
O=C1NC(=O)c2cc(NC(=O)C3CCCO3)ccc21 (centres undefined) | 5.8 | -0.6 | 0.3 | 37.7* | 1.6 | 1.5 | 10.8 | 0.5 | GDH-TPI dose=4.23*
CCOC(=O)c1cc(-c2ccc(OC(F)F)cc2)nc2nc(SC)[nH]c(=O)c12 | 29.0 | -7.1 | 2.7 | 72.1* | 13.3 | 4.2 | 101.2* | 87.9*
Cc1cccc(NC(=O)c2cc3c(=O)n4ccccc4nc3n(CC(C)C)c2=N)c1 | -5.3 | 0.2 | 0.2 | -0.1 | 2.0 | -1.8 | x | x
COc1ccc2oc(=O)c(C(=O)NC(C)c3ccccc3)cc2c1 (centres undefined) | 11.8 | -3.2 | -5.1 | 43.8* | -0.3 | 1.7 | 141.6* | 86.8*
CCCC1OC23CCCCC2C(C#N)(C(=N)O3)C1(C#N)C#N (centres undefined) | 1.0 | 0.8 | 2.7 | 37.1* | 7.6 | 0.6 | 15.4 | -2.0 | GDH-TPI dose=>10
O=C(NN=Cc1cccc2ccccc12)C(=O)N1CCCC1 | x | x | x | x | -2.5 | x | x | x
CC(=NNC(=O)c1ccc(O)cc1)c1cccc([N+](=O)[O-])c1 | x | x | x | x | 12.3 | x | x | x
CC1(C)CC(=O)C2=C(C1)N(CCN1CCOCC1)C1=C(C(=O)CC(C)(C)C1)C2c1ccc(Cl)cc1 | 10.1 | -1.5 | 12.0 | 35.9* | 4.8 | 0.4 | 15.3 | 4.0 | GDH-TPI dose=4.61*
COC(=O)c1ccc(CON=Cc2ccccc2OC)cc1 | x | x | x | x | 5.8 | x | x | x
COc1cc(NC(=O)CCCOc2ccc(Cl)cc2Cl)c(C(=O)O)cc1OC | 13.0 | -1.3 | 2.2 | 0.6 | 7.3 | -0.5 | x | x
CCc1cc2c(=O)c(-c3nc4ccccc4n3C)c(C)oc2c(CN(CC)CC)c1O | 16.1 | 2.6 | -0.7 | 13.7 | x | 2.1 | x | x
SMILES | GDH-TPI counter-1 | FadD28 binding | Rv3671c protease | Mtb FBA inh | Mtb hypoxia inh | Mtb UGM inh | Mtb FBA inh conf | GDH-TPI counter-2 | others
CC(C)C(=O)Nc1cccc(-c2nc3ncccc3o2)c1 | 6.6 | -1.3 | 7.3 | 34.8* | 4.4 | -0.3 | 158.3* | 125.4*
CCOc1c2ccc(C(=O)NCc3ccc4c(c3)OCO4)cc2nn1CCOC | -5.8 | -3.9 | 5.8 | 49.4* | 2.7 | -1.3 | 1.9 | -5.2
Cc1cc(-c2ccc(Cl)cc2)n2nc(N)nc2n1 | 14.5 | -1.1 | 0.9 | 59.2* | x | -1.7 | 17.4 | 7.3 | GDH-TPI dose=2.56*
CC(=O)n1cc(C2C=C(C(=O)Nc3ccccc3)OC(OCc3ccc(CO)cc3)C2)c2ccccc21 (centres undefined) | x | x | x | x | 1.4 | x | x | x
COc1ccc(C2C=CCN(C(=O)c3ccccc3)C(C)C(=O)N2Cc2ccc(F)cc2)cc1 (centres undefined) | x | x | x | x | -0.9 | x | x | x
NC(=O)C1CCN(C(=O)CCNS(=O)(=O)c2ccccc2F)CC1 | -4.6 | -1.3 | 2.5 | 36.9* | 7.7 | 0.2 | 11.1 | 6.3 | GDH-TPI dose=>10
O=S(=O)(c1ccc(NC(=S)NN=Cc2cccc(Oc3ccccc3)c2)cc1)N1CCOCC1 | x | x | x | x | 5.8 | x | x | x
COc1cc(C=Nn2c(SC)nnc(C(C)(C)C)c2=O)ccc1O | x | x | x | x | 0.3 | x | x | x
Cc1ccc2nc(-c3ccc(NC(=O)CCS(=O)(=O)c4ccccc4)cc3)sc2c1 | 3.1 | -3.0 | -16.2 | 44.5* | 7.5 | -1.3 | -5.7 | -6.1
c1ccc2c(NCC3CCCO3)nc(N3CCOCC3)nc2c1 (centres undefined) | 13.9 | -1.6 | -3.0 | 64.4* | 14.0 | -1.4 | 175.7* | 132.2*
COc1ccc(-c2[nH]c(-c3cc(OC)c4c(c3)OCO4)nc2-c2ccccc2)cc1 | 15.1 | -2.9 | -9.8 | 61.5* | 10.0 | 1.9 | + | +
Cc1cc(C)c2c(N)c(C(=O)Nc3nccs3)sc2n1 | 13.1 | 0.5 | 1.2 | 105.5* | 14.2 | -1.6 | 150.8* | 109.9*
COCCNC(=O)CCc1c(C)nc2nc(-c3cc(OC)cc(OC)c3)nn2c1C | 0.0 | -0.5 | -7.3 | -2.7 | 2.6 | -0.7 | x | x
Cc1ccc(NC(=O)C(=CC=Cc2ccccc2)NC(=O)c2ccccc2)cc1 | x | x | x | x | -0.8 | x | x | x
Cc1ccccc1C(=O)Nc1ccc2c(c1)C(=O)NC2=O | 6.2 | -0.9 | -3.5 | 38.8* | 6.9 | 0.6 | 0.5 | 2.4
CN(C)c1ccc(NC(=O)c2cc3c(=O)n4ccccc4nc3n2C)cc1 | 22.8 | -1.3 | -2.4 | 5.4 | -95.5 | 1.6 | x | x
CC1Cc2ccccc2N1C(=O)CSc1ccccn1 (centres undefined) | 6.2 | -0.6 | x | 0.6 | x | x | x | x
CCCn1c(=NC(=O)c2ccncc2)c(C#N)cc2c(=O)n3cccc(C)c3nc21 | 0.0 | -3.0 | x | 7.0 | 7.9 | x | x | x
N=c1oc2cc(O)ccc2cc1C(=O)Nc1ccc(F)cc1 | -2.0 | -2.2 | -3.9 | 90.5* | 3.2 | -0.7 | 160.1* | 133.7*
O=C1C(Cc2ccccc2)NCC=CCC(c2ccco2)N1Cc1ccccc1 (centres undefined) | x | x | x | x | 9.1 | x | x | x
O=C1CCC(O)CCN1C(CSc1ccc(Br)cc1)Cc1ccccc1 (centres undefined) | x | x | x | x | 9.6 | x | x | x
O=S(=O)(c1cccc(Cl)c1)N1CN(CC2CCCO2)c2nc3ccccc3nc21 (centres undefined) | 21.4 | -2.6 | 2.1 | 36.1* | 3.5 | 1.5 | 187.6* | 146.0*
C=C(C)C1CC=C(C)C(=NNC(=S)Nc2ccccc2)C1 (centres undefined) | x | x | x | x | 2.2 | x | x | x
OCCC1CC(O)C(O)[C@@]2(OCc3ccccc32)O1 (some centres undefined) | x | x | x | x | 7.2 | x | x | x

Compound activity as filed in PubChem.
